Screening results (PubChem)
HSP90 inh = blocks HSP90-mediated luciferase refolding in reticulocyte lysate | Rabbit reticulocyte lysate, luciferase refolding luminescence, 3 h | inhibition, % at 5.6 µM | 290,000 compounds, 0.91% hits | AID 1789;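 active = inhibition above the screen-wide mean plus 3 SD, computed separately per campaign, cut at about 16% in these data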;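 also: 0% = DMSO wells and 100% = 60 µM geldanamycin wells; inhibitors lower the luminescence because luciferase stays unfolded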
SENP7 inh = inhibitors of human SENP7 protease | Q9BQF6 | recombinant SENP7, Z-RLRGG-aminoluciferin luminescence, 40 min | inhibition, % at 5 µM | 330,000 compounds, 1.5% hits | AID 434973;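 active = inhibition above about 50% at the single test dose, limit read from the data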;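 also: plate controls were DMSO with enzyme for no effect and no enzyme buffer wells for full effect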
Target sequence (Q9BQF6 706-1050 limits assumed): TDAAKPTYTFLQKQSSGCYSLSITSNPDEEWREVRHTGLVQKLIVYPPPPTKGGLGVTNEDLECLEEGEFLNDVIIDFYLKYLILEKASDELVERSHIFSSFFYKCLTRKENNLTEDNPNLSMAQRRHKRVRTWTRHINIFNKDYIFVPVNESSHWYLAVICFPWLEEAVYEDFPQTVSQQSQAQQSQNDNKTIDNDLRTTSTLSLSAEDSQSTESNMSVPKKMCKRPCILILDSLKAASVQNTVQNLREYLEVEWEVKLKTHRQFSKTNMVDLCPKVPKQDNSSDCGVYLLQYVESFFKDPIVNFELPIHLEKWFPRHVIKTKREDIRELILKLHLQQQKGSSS
SENP8 block-1 = SENP8 protease inhibition. Q96LD8. purified SENP8, Z-RLRGG-aminoluciferin cleavage, luminescence. inhibition, % at 10 µM. 330,000 compounds, 1.2% hits; in the data active = inhibition above about 50%
SENP6 inh = inhibitors of human SENP6 protease | Q9GZR1 | Recombinant SENP6 catalytic domain, aminoluciferin luminescence | inhibition, % at 10 µM | 330,000 compounds, 1.8% hits;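 active = inhibition above about 50% at the single tested dose, limit read from the data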;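 also: plate controls were DMSO wells with enzyme for no effect and DMSO wells lacking enzyme for full effect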
SENP8 block-2 = inhibitors of human SENP8 protease. 360,000 compounds, 0.64% hits. inhibition, % at 20 µM. recombinant SENP8, Nedd8 substrate fluorescence; in the data active = inhibition mostly above about 40%, no sharp cut-off; inactive = mostly below about 27%
Platelet DG rel = modulates dense granule release in human platelets. human platelet-rich plasma, SFLLRN dense granule ATP release, luminescence. inhibition, %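 (compounds screened at 7.5 µM in platelet-rich plasma)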. 300,000 compounds, 0.22% hits;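 active = mean replicate score, as percent of positive control, at or above 50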
SENP8 confirm = confirmation of human SENP8 protease inhibitors; AID 488912; Recombinant SENP8, Z-RLRGG-aminoluciferin luminescence, 60 min; shares compounds with SENP7 inh; inhibition, % at 12.5 µM; 6,200 compounds, 40% hits;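 active = mean inhibition across replicates above about 50%, limit read from the data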
SENP6 confirm = human SENP6 inhibition, confirmed; recombinant SENP6, Z-RLRGG-aminoluciferin luminescence; 6,200 compounds, 58% hits; inhibition, % at 12.5 µM; shares compounds with SENP7 inh
SENP7 conf = confirmation of human SENP7 protease inhibitors. AID 488917. recombinant SENP7, Z-RLRGG-aminoluciferin luminescence, 40 min. shares compounds with SENP7 inh. 6,200 compounds, 69% hits. inhibition, % at 12.5 µM
Casp3 select = caspase-3 inhibition (SENP selectivity assay). shares compounds with SENP7 inh. purified caspase-3, Z-DEVD-aminoluciferin luminescence, 60 min. inhibition, % at 12.5 µM. 6,200 compounds, 60% hits. AID 488918;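 active = mean inhibition above about 50%, limit read from the data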;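 also: plate controls were enzyme with DMSO for no effect and wells without caspase-3 for full effect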
Target sequence (P42574 28-227 limits assumed): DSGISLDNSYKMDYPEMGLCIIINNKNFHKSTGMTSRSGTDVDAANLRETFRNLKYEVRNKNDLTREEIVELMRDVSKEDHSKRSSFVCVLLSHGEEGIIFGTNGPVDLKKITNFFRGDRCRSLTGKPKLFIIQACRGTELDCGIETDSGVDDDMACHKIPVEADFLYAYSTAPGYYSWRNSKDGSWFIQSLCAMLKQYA
Luc interf = luminescence interference (SENP counter-screen); inhibition, % at 12.5 µM; AID 488919; 6,200 compounds, 39% hits; Pre-incubated SENP8/Z-RLRGG-aminoluciferin, luciferase luminescence interference; shares compounds with SENP7 inh;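 active = mean inhibition above about 50% when retested at one dose, limit read from the data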;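 also: plate controls were DMSO wells with completed reaction for no effect and substrate without enzyme for full effect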
Starred values were filed as active, the others as inactive; / = no result shown. Rows were chosen to be rich in hits. Some 2.8% of all compounds tested hit in one or more screens of this group.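 The calls were made as follows, unless noted: active = mean inhibition above about 50% in the one-dose retest (limit read from the data); inactive = the rest.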

SMILES | HSP90 inh | SENP7 inh | SENP8 block-1 | SENP6 inh | SENP8 block-2 | Platelet DG rel | SENP8 confirm | SENP6 confirm | SENP7 conf | Casp3 select | Luc interf
COc1ccc(C(=O)COC(=O)c2ccco2)cc1 | 4 | 55* | 50* | 72* | 12 | 4 | 62* | 62* | 86* | 85* | 71*
Cc1ccc(C2CC(c3ccccc3)=NN2c2ccccc2)o1 (stereo not given) | -2 | 55* | 7 | 43 | -386 | 2 | 3 | 1 | 6 | 5 | 2
Cc1ccc(C(O)c2ncc(-c3ccccc3Cl)[nH]2)c(C)c1 (stereo not given) | / | / | / | / | 16 | / | / | / | / | / | /
CCCOc1ccc(OCCSc2ncccn2)cc1 | 2 | 65* | 43 | 78* | 25 | -3 | 36 | 54* | 86* | 53* | 47
CCC(=O)Nc1ccc(-c2cc3ccccc3oc2=O)cc1 | 0 | 8 | 0 | 6 | -413 | 11 | / | / | / | / | /
COc1ccc(S(=O)(=O)n2nc(C)cc2C)cc1OC | -4 | -7 | -13 | 8 | 8 | -4 | / | / | / | / | /
CCCOc1ccc(C(=O)Nc2ccc3c(c2)OCO3)cc1 | 4 | 89* | 71* | 82* | 8 | 36 | 14 | 73* | 80* | 84* | 19
Cc1csc(NC(=O)CCCNC(=O)c2ccc(Cl)cc2)n1 | / | 5 | 0 | -1 | 10 | / | / | / | / | / | /
Cc1nc(C)c(-c2csc(Nc3ccc(F)cc3)n2)s1 | 0 | 1 | -2 | -1 | -14 | -2 | / | / | / | / | /
O=C(O)c1c(NC(=O)c2cccc3ccccc23)sc2c1CCC2 | -4 | 0 | 18 | 35 | 10 | 1 | / | / | / | / | /
COc1ccc2[nH]c3c(=O)n(Cc4ccc(C(=O)N5CCCC5)cc4)c(=S)[nH]c3c2c1 | 1 | 21 | 47 | 66* | -246 | 4 | 11 | 24 | 17 | 17 | 4
COc1ccc(-c2ccnc(-c3ccc(O)cc3)n2)cc1 | -2 | 5 | -2 | 8 | 4 | -3 | / | / | / | / | /
CC(=O)O[C@H]1[C@@H](O)[C@H](O)[C@H](Oc2c(O)c(C)c3c4c2[C@@H](C)CC[C@@H]4[C@@H](C)C[C@@H]3C=C(C)C)O[C@H]1C | / | / | / | / | 3 | / | / | / | / | / | /
CCOC(=O)C1CCN(C(=O)C2CCN(S(=O)(=O)N3CCC4(CC3)OCCO4)CC2)CC1 | -2 | 12 | -5 | -1 | 1 | -5 | / | / | / | / | /
COC(=O)c1cccc(NC(=O)c2ccc(OC)c(Cl)c2)c1 | -2 | 8 | 6 | -13 | 12 | 18 | / | / | / | / | /
COCCSc1nnc(NC(=O)c2ccco2)s1 | -7 | 92* | -8 | -14 | -15 | -2 | -2 | -3 | -3 | 19 | 4
COc1ccc(CCNC(=O)C2CCCN(S(=O)(=O)c3cnc[nH]3)C2)cc1OC (stereo not given) | 3 | 8 | 0 | -17 | 0 | 1 | / | / | / | / | /
O=C(NNC(=O)c1ccccc1O)c1cc2ccccc2o1 | / | -11 | -14 | 6 | -21 | -2 | / | / | / | / | /
NC(=O)c1c(NC(=O)c2cccs2)sc2c1CCCCCC2 | 4 | 3 | -7 | 10 | -167 | 4 | / | / | / | / | /
COC(=O)c1ccc(OC(=O)/C=C/c2ccco2)cc1 | 0 | 77* | 78* | 83* | 15 | -5 | 84* | 86* | 73* | 74* | 45
Cc1ccnc(NC(=O)c2ccc3c(c2)OCO3)c1 | 13 | 92* | 80* | 69* | -1 | 46 | 6 | 87* | 98* | 96* | 87*
O=C(Nc1ccccc1)c1ccc(-c2ccccc2Cl)o1 | -1 | 60* | 21 | 66* | 12 | -3 | 5 | 24 | 82* | 38 | 1
CCCCCCCOc1ccc(-c2ccc(C#N)cn2)cc1 | 0 | -5 | -2 | -26 | -297 | 2 | / | / | / | / | /
CN(CC(=O)Nc1ccc(Cl)cc1)C(=O)C1CCCC1 | / | -6 | -5 | -12 | 11 | / | / | / | / | / | /
COc1cccc(-c2nc(-c3ccncc3)no2)c1 | 1 | 80* | 70* | 78* | 1 | 18 | 73* | 78* | 94* | 86* | 61*
SMILES | HSP90 inh | SENP7 inh | SENP8 block-1 | SENP6 inh | SENP8 block-2 | Platelet DG rel | SENP8 confirm | SENP6 confirm | SENP7 conf | Casp3 select | Luc interf
O=C(Nc1ccc2ccccc2c1)c1ccccc1F | 16 | 92* | 82* | 86* | 8 | 7 | 64* | 89* | 98* | 82* | 88*
Oc1ccc(NCc2cccc(OCc3ccc(F)cc3)c2)cc1 | 4 | 35 | -5 | 8 | 32 | -10 | / | / | / | / | /
COc1cccc(-c2noc(-c3ccc4c(c3)OCO4)n2)c1 | -4 | 101* | 89* | 92* | -10 | 39 | 90* | 88* | 95* | 92* | 14
COC(=O)c1sc(NC(=O)c2ccncc2)nc1C | 11 | 94* | 86* | 90* | 9 | 17 | 80* | 91* | 100* | 97* | 49
COc1cccc(C(=O)Nc2cc(C)on2)c1 | / | / | / | / | 14 | / | / | / | / | / | /
CC1(C(=O)Nc2cnc3ccccc3c2)CCN1C(=O)CCc1ccccc1 (stereo not given) | / | / | / | / | 0 | / | / | / | / | / | /
N/C(=N\OC(=O)c1ccccc1Cl)c1cccc([N+](=O)[O-])c1 | 12 | 90* | 67* | 75* | 15 | 4 | 59* | 60* | 91* | 59* | 81*
COc1ccccc1CN=c1c([N+](=O)[O-])nn(-c2ccc3c(c2)OCCO3)n1O | 2 | 59* | 22 | 46 | 26 | 4 | -11 | 2 | -9 | 8 | 0
O=C(Nc1sc2c(c1C(=O)O)CCCCC2)c1ccccc1 | 4 | 83* | 95* | 99* | -100 | 2 | 97* | 100* | 103* | 98* | 98*
N/C(=N\OC(=O)c1ccc2ccccc2c1)c1ccccc1Cl | 0 | 78* | 68* | 73* | 0 | -8 | 82* | 81* | 94* | 71* | 83*
O=C(NCCc1ccccc1F)C1CCC(=O)N(Cc2ccc(Cl)cc2)C1 (stereo not given) | 0 | -5 | -3 | -3 | 5 | -5 | / | / | / | / | /
O=C(Nc1ccc(F)c(F)c1)c1ccc2c(c1)OCO2 | 0 | -5 | 67* | 71* | 5 | 9 | 73* | 74* | 91* | 76* | 48
